For some of these results: Potency and affinity values are given separately.
Experiments:
Parameters in all cases: scale not given: direction of the effect not stated beside the values
[1] = biological target: Protein translocase subunit SecA (Escherichia coli (strain K12)) (UniProt P10408); assay: Assay to Identify E. coli SecA ATPase Inhibitors; type: functional; conditions: 30 µM
[2] = biological target: T1, Ubiquitin-activating enzyme e1, putative (Leishmania donovani (strain BPK282A1)) (UniProt E9BSI1); assay: Leishmania donovani Ubiquitin Activating Enzyme (LdE1); type: functional; conditions: 30 µM
T1 sequence (whole entry): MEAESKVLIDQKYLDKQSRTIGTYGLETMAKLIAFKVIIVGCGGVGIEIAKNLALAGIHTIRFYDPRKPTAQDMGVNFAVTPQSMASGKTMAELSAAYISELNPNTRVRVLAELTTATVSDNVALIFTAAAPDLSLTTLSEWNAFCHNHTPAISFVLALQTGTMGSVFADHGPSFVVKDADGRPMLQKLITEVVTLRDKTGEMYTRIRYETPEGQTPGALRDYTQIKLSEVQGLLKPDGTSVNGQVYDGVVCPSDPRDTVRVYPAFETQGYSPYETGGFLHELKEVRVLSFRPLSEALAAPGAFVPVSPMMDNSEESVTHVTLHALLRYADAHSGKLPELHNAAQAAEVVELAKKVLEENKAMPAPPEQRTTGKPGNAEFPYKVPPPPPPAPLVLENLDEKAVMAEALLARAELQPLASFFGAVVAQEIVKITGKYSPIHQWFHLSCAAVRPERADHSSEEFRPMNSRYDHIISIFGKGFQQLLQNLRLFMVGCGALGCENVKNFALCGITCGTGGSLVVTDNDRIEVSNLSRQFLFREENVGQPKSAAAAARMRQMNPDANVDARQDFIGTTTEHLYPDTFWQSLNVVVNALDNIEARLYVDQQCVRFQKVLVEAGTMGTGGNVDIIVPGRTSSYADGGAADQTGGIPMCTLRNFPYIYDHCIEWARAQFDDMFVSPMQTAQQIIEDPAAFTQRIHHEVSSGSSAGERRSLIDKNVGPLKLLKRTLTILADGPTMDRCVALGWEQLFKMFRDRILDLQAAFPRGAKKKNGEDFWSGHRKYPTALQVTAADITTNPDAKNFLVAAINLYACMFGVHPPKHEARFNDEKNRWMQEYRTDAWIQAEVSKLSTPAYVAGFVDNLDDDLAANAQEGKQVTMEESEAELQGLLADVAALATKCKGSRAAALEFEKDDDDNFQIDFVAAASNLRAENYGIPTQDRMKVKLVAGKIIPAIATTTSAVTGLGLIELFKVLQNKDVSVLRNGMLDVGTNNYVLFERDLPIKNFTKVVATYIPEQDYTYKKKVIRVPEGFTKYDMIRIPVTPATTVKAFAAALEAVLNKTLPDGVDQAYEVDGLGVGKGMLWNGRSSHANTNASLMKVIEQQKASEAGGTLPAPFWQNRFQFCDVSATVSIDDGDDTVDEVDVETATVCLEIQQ

[3] = biological target: AMP-activated protein kinase, AMPK (Homo sapiens) (UniProt P54646+O43741+P54619+Q9UGJ0+Q9Y478+Q13131+Q9UGI9); assay: AMP-dependent Kinase enzyme assay. An in vitro enzyme assay that detects ADP turnover that is directly proportional to AMPK activity. This uses naive AMPK that is activated during the assay with MK-8722; type: functional; conditions: 30 µM
[4] = biological target: Sialic acid-binding Ig-like lectin 9 (Homo sapiens) (UniProt Q9Y336); assay: Hs-Siglec9 ALPHAscreen SOP 20170721; conditions: 10 µM
Trypanosoma cruzi = assay: Trypanosoma cruzi phosphomannomutase and mannose-1-phosphate guanylyltransferase assay; type: functional; conditions: 10 µM
[5] = biological target: T2, Arginase-2, mitochondrial (Homo sapiens) (UniProt P78540); assay: in vitro enzyme assay to detect the production of urea directly proportional to the activity of Arginase II; type: functional; conditions: 33.3 µM; further: in the data most compounds retested in dose-response had high values
T2 sequence (whole entry): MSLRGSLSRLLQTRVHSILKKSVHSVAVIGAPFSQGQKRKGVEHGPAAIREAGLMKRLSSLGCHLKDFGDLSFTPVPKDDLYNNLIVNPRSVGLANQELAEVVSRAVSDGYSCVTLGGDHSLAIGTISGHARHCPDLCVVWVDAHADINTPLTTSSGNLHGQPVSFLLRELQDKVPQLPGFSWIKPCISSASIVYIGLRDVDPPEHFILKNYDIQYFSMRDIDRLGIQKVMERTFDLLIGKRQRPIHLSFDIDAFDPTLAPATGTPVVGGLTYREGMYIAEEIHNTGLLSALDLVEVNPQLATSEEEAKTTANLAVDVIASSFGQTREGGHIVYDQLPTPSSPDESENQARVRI

[6] = biological target: T3, Proteasome subunit beta (Trypanosoma cruzi) (UniProt O96673); assay: Trypanosoma cruzi proteasome chymotrypsin-like activity (TcProtChymo) assay.; further: in the data most compounds retested in dose-response had high values; type: functional; conditions: 9.37 µM
T3 sequence (whole entry): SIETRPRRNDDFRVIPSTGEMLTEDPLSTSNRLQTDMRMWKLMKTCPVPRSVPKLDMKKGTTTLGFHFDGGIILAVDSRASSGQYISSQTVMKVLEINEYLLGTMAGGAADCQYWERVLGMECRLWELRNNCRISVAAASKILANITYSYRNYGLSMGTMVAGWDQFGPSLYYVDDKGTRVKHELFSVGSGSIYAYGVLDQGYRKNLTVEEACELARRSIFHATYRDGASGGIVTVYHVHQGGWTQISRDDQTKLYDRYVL

Homo sapiens = species on record: Homo sapiens; assay: To identify inhibition of the IFN signalling (Jak-Stat) pathway via expression of an eGFP reporter gene under the control of an IFN-stimulated response element (ISRE) containing MxA promoter.; type: functional; conditions: 30 µM
[7] = biological target: T4, Tyrosyl-tRNA synthetase, putative (Trypanosoma cruzi (strain CL Brener)) (UniProt Q4DSP6); assay: Trypanosoma cruzi tyrosyl tRNA synthetase (TcYRS) _High Tyrosine SOP; type: functional; conditions: 30 µM; further: in the data most compounds retested in dose-response had high values
T4 sequence (whole entry): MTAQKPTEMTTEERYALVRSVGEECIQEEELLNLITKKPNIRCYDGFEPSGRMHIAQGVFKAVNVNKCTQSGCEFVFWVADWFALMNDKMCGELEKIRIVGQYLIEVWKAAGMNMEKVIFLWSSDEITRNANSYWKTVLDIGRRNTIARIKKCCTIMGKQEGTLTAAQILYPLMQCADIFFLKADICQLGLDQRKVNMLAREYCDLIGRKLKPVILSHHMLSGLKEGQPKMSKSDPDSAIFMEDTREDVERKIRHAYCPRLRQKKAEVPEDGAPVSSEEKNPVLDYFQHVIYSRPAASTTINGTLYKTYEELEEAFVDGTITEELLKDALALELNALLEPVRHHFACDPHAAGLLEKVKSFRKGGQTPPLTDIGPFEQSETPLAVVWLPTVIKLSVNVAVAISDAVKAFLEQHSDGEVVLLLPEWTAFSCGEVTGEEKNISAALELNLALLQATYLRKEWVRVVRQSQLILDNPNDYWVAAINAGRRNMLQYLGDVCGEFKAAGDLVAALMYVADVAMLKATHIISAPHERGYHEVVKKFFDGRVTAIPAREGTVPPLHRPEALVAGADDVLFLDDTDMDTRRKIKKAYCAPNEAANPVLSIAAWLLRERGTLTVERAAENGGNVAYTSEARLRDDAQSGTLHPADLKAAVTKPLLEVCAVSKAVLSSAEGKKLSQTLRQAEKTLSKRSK

[8] = biological target: T4, Tyrosyl-tRNA synthetase, putative (Trypanosoma cruzi (strain CL Brener)); assay: Trypanosoma cruzi tyrosyl tRNA synthetase (TcYRS) SOP; type: functional; conditions: 30 µM
[9] = biological target: Chromo domain-containing protein 1 (Saccharomyces cerevisiae (strain ATCC 204508 / S288c) (Baker's yeast)) (UniProt P32657); assay: ScCHD-1 Enzyme Inhibition Assay; type: functional; conditions: 30 µM; further: in the data most compounds retested in dose-response had high values
Sequence of Chromo domain-containing protein 1 (Saccharomyces cerevisiae (strain ATCC 204508 / S288c) (Baker's yeast)) (P32657 whole entry, the tested form may be a part): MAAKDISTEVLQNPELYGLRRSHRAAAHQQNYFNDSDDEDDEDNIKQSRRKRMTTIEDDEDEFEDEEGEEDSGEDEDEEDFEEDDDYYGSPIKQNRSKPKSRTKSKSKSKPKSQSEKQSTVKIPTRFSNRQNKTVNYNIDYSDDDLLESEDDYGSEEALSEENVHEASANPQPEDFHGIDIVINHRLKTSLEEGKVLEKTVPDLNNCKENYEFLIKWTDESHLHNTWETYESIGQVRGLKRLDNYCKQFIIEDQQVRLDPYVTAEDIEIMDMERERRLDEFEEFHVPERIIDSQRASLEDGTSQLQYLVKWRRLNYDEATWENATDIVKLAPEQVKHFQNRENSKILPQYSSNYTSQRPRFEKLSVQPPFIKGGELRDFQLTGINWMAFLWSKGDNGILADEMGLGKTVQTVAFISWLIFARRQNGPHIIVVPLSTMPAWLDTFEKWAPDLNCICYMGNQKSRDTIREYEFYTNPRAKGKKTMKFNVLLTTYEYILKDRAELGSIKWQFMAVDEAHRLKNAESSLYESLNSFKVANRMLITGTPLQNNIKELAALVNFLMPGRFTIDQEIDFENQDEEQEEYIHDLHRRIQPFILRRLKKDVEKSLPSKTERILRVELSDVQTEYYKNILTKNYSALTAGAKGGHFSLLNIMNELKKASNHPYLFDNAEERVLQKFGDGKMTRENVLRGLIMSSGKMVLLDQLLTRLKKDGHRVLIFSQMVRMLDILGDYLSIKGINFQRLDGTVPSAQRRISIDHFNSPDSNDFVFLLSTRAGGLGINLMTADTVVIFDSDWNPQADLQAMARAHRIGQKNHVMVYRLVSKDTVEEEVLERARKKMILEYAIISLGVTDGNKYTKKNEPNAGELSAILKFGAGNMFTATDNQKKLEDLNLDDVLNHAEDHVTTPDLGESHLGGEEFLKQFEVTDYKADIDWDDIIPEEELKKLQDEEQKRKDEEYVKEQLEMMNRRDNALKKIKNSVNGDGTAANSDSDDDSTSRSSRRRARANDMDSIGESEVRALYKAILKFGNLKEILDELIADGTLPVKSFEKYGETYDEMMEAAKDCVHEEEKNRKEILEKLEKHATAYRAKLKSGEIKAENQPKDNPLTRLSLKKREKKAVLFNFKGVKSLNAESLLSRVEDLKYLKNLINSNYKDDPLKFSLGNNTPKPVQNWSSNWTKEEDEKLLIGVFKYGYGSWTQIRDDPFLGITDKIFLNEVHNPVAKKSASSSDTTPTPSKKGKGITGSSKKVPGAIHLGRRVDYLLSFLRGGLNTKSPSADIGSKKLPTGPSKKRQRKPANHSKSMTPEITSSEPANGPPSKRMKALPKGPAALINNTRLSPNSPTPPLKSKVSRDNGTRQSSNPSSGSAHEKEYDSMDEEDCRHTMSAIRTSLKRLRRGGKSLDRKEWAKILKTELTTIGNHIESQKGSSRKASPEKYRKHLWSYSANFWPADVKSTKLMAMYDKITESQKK

Sequence of Sialic acid-binding Ig-like lectin 9 (Homo sapiens) (Q9Y336 whole entry): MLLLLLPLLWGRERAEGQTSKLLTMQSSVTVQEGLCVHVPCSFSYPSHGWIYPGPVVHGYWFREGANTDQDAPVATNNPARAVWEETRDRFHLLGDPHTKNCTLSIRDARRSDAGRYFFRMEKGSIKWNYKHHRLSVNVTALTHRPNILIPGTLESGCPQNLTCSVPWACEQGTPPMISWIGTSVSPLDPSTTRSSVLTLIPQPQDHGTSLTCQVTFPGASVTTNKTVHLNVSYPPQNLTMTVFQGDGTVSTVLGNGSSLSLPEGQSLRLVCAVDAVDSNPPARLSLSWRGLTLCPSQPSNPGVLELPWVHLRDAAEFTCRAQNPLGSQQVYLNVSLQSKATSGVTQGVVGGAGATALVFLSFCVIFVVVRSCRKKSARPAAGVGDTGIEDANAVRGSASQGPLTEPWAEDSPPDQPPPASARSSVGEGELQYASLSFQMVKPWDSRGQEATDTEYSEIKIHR
Sequence of Protein translocase subunit SecA (Escherichia coli (strain K12)) (P10408 whole entry): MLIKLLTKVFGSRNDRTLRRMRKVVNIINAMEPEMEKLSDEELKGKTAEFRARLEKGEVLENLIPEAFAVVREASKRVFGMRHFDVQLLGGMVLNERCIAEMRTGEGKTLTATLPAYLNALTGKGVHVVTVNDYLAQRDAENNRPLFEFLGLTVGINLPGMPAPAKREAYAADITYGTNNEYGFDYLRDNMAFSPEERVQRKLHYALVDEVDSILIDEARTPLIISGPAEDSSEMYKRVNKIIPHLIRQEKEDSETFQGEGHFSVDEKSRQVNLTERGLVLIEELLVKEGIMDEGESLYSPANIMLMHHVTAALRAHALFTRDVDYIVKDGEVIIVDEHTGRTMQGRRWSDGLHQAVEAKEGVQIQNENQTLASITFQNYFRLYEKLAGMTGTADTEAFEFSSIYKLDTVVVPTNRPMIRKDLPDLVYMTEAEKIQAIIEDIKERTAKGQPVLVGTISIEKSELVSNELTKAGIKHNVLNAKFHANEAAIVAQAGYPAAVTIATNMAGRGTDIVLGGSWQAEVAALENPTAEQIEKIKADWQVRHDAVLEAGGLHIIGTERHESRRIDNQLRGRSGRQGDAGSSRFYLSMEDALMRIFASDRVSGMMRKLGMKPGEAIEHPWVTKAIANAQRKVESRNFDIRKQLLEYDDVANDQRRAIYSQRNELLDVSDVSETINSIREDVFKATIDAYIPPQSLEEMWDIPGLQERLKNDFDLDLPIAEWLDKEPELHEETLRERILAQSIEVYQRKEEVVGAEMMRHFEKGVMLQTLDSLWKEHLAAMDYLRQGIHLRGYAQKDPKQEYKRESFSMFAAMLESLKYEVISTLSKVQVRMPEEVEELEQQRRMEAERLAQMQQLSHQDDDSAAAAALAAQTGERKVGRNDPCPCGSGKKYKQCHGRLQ

CN(C)C(=O)N1C[C@H]2CN(Cc3cccc(F)c3)C(=O)[C@H]2C1
Percent Effect [1]: -4.01% | Percent Effect [2]: 10.8% | Percent Effect [3]: 7.46% | Percent Effect [4]: -7.24% | Percent Effect (Trypanosoma cruzi): -4.2% | Percent Effect [5]: 0.955% | Percent Effect [6]: 20.9% | Percent Effect (Homo sapiens): 4.49% | Percent Effect [7]: 0% | Percent Effect [8]: -7.69% | Percent Effect [9]: -1.2%

NC(=O)c1ccc2c(c1)nc1n2CCN(Cc2ccco2)C1
Percent Effect [1]: -3.62% | Percent Effect [2]: 21.1% | Percent Effect [3]: 5.96% | Percent Effect [4]: 1.24% | Percent Effect (Trypanosoma cruzi): 3.02% | Percent Effect [5]: -2.37% | Percent Effect [6]: 9.49% | Percent Effect (Homo sapiens): 1.88% | Percent Effect [7]: 5.32% | Percent Effect [8]: 5.2% | Percent Effect [9]: 34.5%

Cc1cc(=O)[nH]c(NCCNC(=O)C(c2ccc(F)cc2)N(C)C)n1 (stereo not drawn)
Percent Effect [1]: 4.65% | Percent Effect [2]: 11% | Percent Effect [3]: 0.926% | Percent Effect [4]: 2.46% | Percent Effect (Trypanosoma cruzi): -9.72% | Percent Effect [5]: -10.8% | Percent Effect [6]: 17.4% | Percent Effect (Homo sapiens): 21.7% | Percent Effect [7]: 8.33% | Percent Effect [8]: 16.1% | Percent Effect [9]: -5.31%

CSCCC1c2nc[nH]c2CCN1Cc1cc(Cl)ccc1O (stereo not drawn)
Percent Effect [1]: -4.06% | Percent Effect [2]: -2.67% | Percent Effect [3]: -4.48% | Percent Effect [4]: 3.19% | Percent Effect (Trypanosoma cruzi): 2.63% | Percent Effect [5]: 0.521% | Percent Effect [6]: 18.3% | Percent Effect (Homo sapiens): 35.7% | Percent Effect [7]: 12.6% | Percent Effect [8]: 23.5% | Percent Effect [9]: -0.295%

Cc1csc(C2CCCN(C(=O)c3cnc[nH]3)C2)n1 (stereo not drawn)
Percent Effect [1]: -3.16% | Percent Effect [2]: 10.8% | Percent Effect [3]: -8.22% | Percent Effect [4]: 15.3% | Percent Effect (Trypanosoma cruzi): 3.11% | Percent Effect [5]: -4.41% | Percent Effect [6]: 3.42% | Percent Effect (Homo sapiens): 32.5% | Percent Effect [7]: 5.42% | Percent Effect [8]: 18.5% | Percent Effect [9]: -10.5%

CCOc1nnc(CN2CCC(N(C)Cc3noc(C)n3)C2)s1 (stereo not drawn)
Percent Effect [1]: -0.236% | Percent Effect [2]: 13.2% | Percent Effect [3]: -4.92% | Percent Effect [4]: -14.9% | Percent Effect (Trypanosoma cruzi): -9.06% | Percent Effect [5]: 5.04% | Percent Effect [6]: 12.4% | Percent Effect (Homo sapiens): 11.4% | Percent Effect [7]: 7.39% | Percent Effect [8]: 6.17% | Percent Effect [9]: -8.06%

Cn1cc(C(=O)NCc2cn3c(n2)CN(Cc2ccccn2)CC3)cn1
Percent Effect [1]: -7.16% | Percent Effect [2]: 2.7% | Percent Effect [3]: 4.33% | Percent Effect [4]: -3.43% | Percent Effect (Trypanosoma cruzi): 2.73% | Percent Effect [5]: 2.08% | Percent Effect [6]: -0.254% | Percent Effect (Homo sapiens): -6.36% | Percent Effect [7]: 6.93% | Percent Effect [8]: 8.54% | Percent Effect [9]: -1.37%

Nc1cc2c(nn1)CCN(C(=O)CC1CCCC1)C2
Percent Effect [1]: -3.9% | Percent Effect [2]: 10.1% | Percent Effect [3]: -4.63% | Percent Effect [4]: 16.5% | Percent Effect (Trypanosoma cruzi): -3.12% | Percent Effect [5]: -0.38% | Percent Effect [6]: -0.246% | Percent Effect (Homo sapiens): -1.92% | Percent Effect [7]: 7.39% | Percent Effect [8]: 13.9% | Percent Effect [9]: -5.84%
